Reference: PubChem BioAssay (NCI)
About 83,000 compounds went through this panel and 20% of them were active in at least one assay; those are over-represented in the sample as a whole.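 In brief: 96-well plates, 48 h treatment, single concentration, percent growth endpoint.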 Values without a mark were called inactive. Activity calls are given as the source filed them. The calls were made as follows: active = growth percent below 10; inactive = the rest.

What was measured:
Experiment in all cases: NCI-60 one-dose screen, 48 h (100 = growth as untreated, 0 = no growth, -100 = all killed)
Conditions in all cases: 10 µM unless noted
HCT-15 colon = tested on: HCT-15 colon
HT29 colon = tested on: HT29 colon
SNB-75 CNS = tested on: SNB-75 CNS
SNB-19 CNS = tested on: SNB-19 CNS
U251 CNS = tested on: U251 CNS
PC-3 prostate = tested on: PC-3 prostate
SK-MEL-5 melanoma = tested on: SK-MEL-5 melanoma
UACC-62 melanoma = tested on: UACC-62 melanoma
LOX IMVI melanoma = tested on: LOX IMVI melanoma
SK-MEL-28 melanoma = tested on: SK-MEL-28 melanoma
SK-MEL-2 melanoma = tested on: SK-MEL-2 melanoma
EKVX NSCLC = tested on: EKVX NSCLC
SN12C renal = tested on: SN12C renal
UO-31 renal = tested on: UO-31 renal
TK-10 renal = tested on: TK-10 renal
CAKI-1 renal = tested on: CAKI-1 renal
A498 renal = tested on: A498 renal
CCRF-CEM leukemia = tested on: CCRF-CEM leukemia
MOLT-4 leukemia = tested on: MOLT-4 leukemia
ACHN renal = tested on: ACHN renal

Structure (SMILES): COc1cc(-c2nccc3[nH]c(-c4cccc5[nH]ccc45)nc23)cc(OC)c1OC
- growth (HCT-15 colon): 17.6%
- growth (HT29 colon): -3.78% (active)
- growth (SNB-75 CNS): 73.6%
- growth (SNB-19 CNS): 49.1%
- growth (U251 CNS): 13.6%
- growth (PC-3 prostate): 11.8%
- growth (SK-MEL-5 melanoma): -45.8% (active)
- growth (UACC-62 melanoma): 51.4%
- growth (LOX IMVI melanoma): 20.6%
- growth (SK-MEL-28 melanoma): 76.9%
- growth (SK-MEL-2 melanoma): 35.8%
- growth (EKVX NSCLC): 46.3%
- growth (SN12C renal): 40.9%
- growth (UO-31 renal): 34%
- growth (TK-10 renal): 34.7%
- growth (CAKI-1 renal): 31.4%
- growth (A498 renal): -6.89% (active)
- growth (CCRF-CEM leukemia): 11.7%
- growth (MOLT-4 leukemia): 19.9%

Structure (SMILES): Nc1c(Cl)cc(/C=C2\C=Cc3ccccc32)cc1Cl
- growth (HCT-15 colon): 100%
- growth (HT29 colon): 97.6%
- growth (SNB-75 CNS): 86.1%
- growth (SNB-19 CNS): 114%
- growth (U251 CNS): 108%
- growth (PC-3 prostate): 90.6%
- growth (SK-MEL-5 melanoma): 105%
- growth (UACC-62 melanoma): 106%
- growth (LOX IMVI melanoma): 89.7%
- growth (SK-MEL-28 melanoma): 114%
- growth (SK-MEL-2 melanoma): 120%
- growth (EKVX NSCLC): 94.2%
- growth (SN12C renal): 113%
- growth (UO-31 renal): 95.7%
- growth (TK-10 renal): 107%
- growth (ACHN renal): 101%
- growth (CAKI-1 renal): 110%
- growth (A498 renal): 97.6%
- growth (MOLT-4 leukemia): 98.7%

Structure (SMILES): CCN(CC)CCOc1ccc2c(-c3ccccc3)c(-c3ccc(OC)cc3)c(=O)oc2c1
- growth (HCT-15 colon): 11.4%
- growth (HT29 colon): 17%
- growth (SNB-75 CNS): 82.6%
- growth (SNB-19 CNS): 69%
- growth (U251 CNS): 44.4%
- growth (PC-3 prostate): 65.4%
- growth (SK-MEL-5 melanoma): 25.9%
- growth (UACC-62 melanoma): -15% (active)
- growth (LOX IMVI melanoma): 29.3%
- growth (SK-MEL-28 melanoma): 43.1%
- growth (SK-MEL-2 melanoma): 51.6%
- growth (EKVX NSCLC): 83.9%
- growth (SN12C renal): 68.5%
- growth (UO-31 renal): 62.6%
- growth (TK-10 renal): 75.9%
- growth (CAKI-1 renal): 71.9%
- growth (A498 renal): 70.2%
- growth (CCRF-CEM leukemia): 75.3%
- growth (MOLT-4 leukemia): 35.4%

Structure (SMILES): COc1ccc(-c2cc(-c3cc(OC)ccc3OC)nc(SCC(C)=O)c2C#N)cc1
- growth (HCT-15 colon): 52.7%
- growth (HT29 colon): 81.8%
- growth (SNB-75 CNS): 42.7%
- growth (SNB-19 CNS): 75.8%
- growth (U251 CNS): 74.4%
- growth (PC-3 prostate): 56.2%
- growth (SK-MEL-5 melanoma): 65.7%
- growth (UACC-62 melanoma): 67.1%
- growth (LOX IMVI melanoma): 57.9%
- growth (SK-MEL-28 melanoma): 68%
- growth (SK-MEL-2 melanoma): 78.6%
- growth (EKVX NSCLC): 51.6%
- growth (SN12C renal): 76.7%
- growth (UO-31 renal): 41.1%
- growth (TK-10 renal): 101%
- growth (ACHN renal): 56.5%
- growth (CAKI-1 renal): 40.6%
- growth (A498 renal): 39%
- growth (MOLT-4 leukemia): 37.9%

Structure (SMILES): C=C(C)[C@@H]1CC[C@]2(C(=O)N3CCNCC3)CC[C@]3(C)[C@H](CC[C@@H]4[C@@](C)(CCC(=O)N5CCNCC5)[C@H](C(=C)C)CC[C@]43C)[C@@H]12
- growth (HCT-15 colon): 30.8%
- growth (HT29 colon): 26.1%
- growth (SNB-75 CNS): 86.3%
- growth (SNB-19 CNS): 99%
- growth (U251 CNS): 7.62% (active)
- growth (PC-3 prostate): 57.7%
- growth (SK-MEL-5 melanoma): 89.7%
- growth (UACC-62 melanoma): 104%
- growth (LOX IMVI melanoma): 44.4%
- growth (SK-MEL-28 melanoma): 96.7%
- growth (SK-MEL-2 melanoma): 102%
- growth (EKVX NSCLC): 102%
- growth (SN12C renal): 91.4%
- growth (UO-31 renal): 64.3%
- growth (TK-10 renal): 93.6%
- growth (ACHN renal): 93.9%
- growth (CAKI-1 renal): 92.7%
- growth (A498 renal): 76.2%
- growth (MOLT-4 leukemia): 24.7%

Structure (SMILES): O=C(/C=C/C12c3ccccc3C(c3ccccc31)C1C(=O)NC(=O)C12)c1ccc(Cl)cc1Cl (configuration not stated)
- growth (HCT-15 colon): 11%
- growth (HT29 colon): 1.07% (active)
- growth (SNB-75 CNS): 25.1%
- growth (SNB-19 CNS): 27%
- growth (U251 CNS): 7.87% (active)
- growth (PC-3 prostate): 15.6%
- growth (SK-MEL-5 melanoma): 36.8%
- growth (UACC-62 melanoma): 12.5%
- growth (LOX IMVI melanoma): -25.6% (active)
- growth (SK-MEL-28 melanoma): 4.9% (active)
- growth (SK-MEL-2 melanoma): -2.62% (active)
- growth (EKVX NSCLC): 36.4%
- growth (SN12C renal): 9.38% (active)
- growth (UO-31 renal): 32.4%
- growth (TK-10 renal): 22.4%
- growth (ACHN renal): 28.2%
- growth (CAKI-1 renal): 25.5%
- growth (A498 renal): 35.7%
- growth (MOLT-4 leukemia): -0.49% (active)

Structure (SMILES): CN(C)CCCNC(=O)c1cncnc1Nc1ccc2c(ccn2Cc2cccc(F)c2)c1
- growth (HCT-15 colon): 63.2%
- growth (HT29 colon): 39.1%
- growth (SNB-75 CNS): 78%
- growth (SNB-19 CNS): 92.5%
- growth (U251 CNS): 68.9%
- growth (PC-3 prostate): 86%
- growth (SK-MEL-5 melanoma): 91.4%
- growth (UACC-62 melanoma): 100%
- growth (LOX IMVI melanoma): 76.7%
- growth (SK-MEL-28 melanoma): 89.6%
- growth (SK-MEL-2 melanoma): 107%
- growth (EKVX NSCLC): 96.6%
- growth (SN12C renal): 84.9%
- growth (UO-31 renal): 71.5%
- growth (TK-10 renal): 103%
- growth (ACHN renal): 102%
- growth (CAKI-1 renal): 83.7%
- growth (A498 renal): 32.7%
- growth (MOLT-4 leukemia): 72%

Structure (SMILES): Fc1cccc(-c2nc(-c3c[nH]c4ncccc34)cs2)c1
- growth (HCT-15 colon): 82.9% [100 µM]
- growth (HT29 colon): 76% [100 µM]
- growth (SNB-75 CNS): -14.1% [100 µM] (active)
- growth (SNB-19 CNS): 70.8% [100 µM]
- growth (U251 CNS): 33.7% [100 µM]
- growth (PC-3 prostate): 59.6% [100 µM]
- growth (SK-MEL-5 melanoma): 50.6% [100 µM]
- growth (UACC-62 melanoma): 73.1% [100 µM]
- growth (LOX IMVI melanoma): 74.3% [100 µM]
- growth (SK-MEL-28 melanoma): 89.2% [100 µM]
- growth (SK-MEL-2 melanoma): 117% [100 µM]
- growth (EKVX NSCLC): 28.6% [100 µM]
- growth (SN12C renal): 62.7% [100 µM]
- growth (UO-31 renal): 61.1% [100 µM]
- growth (TK-10 renal): 18% [100 µM]
- growth (ACHN renal): 22% [100 µM]
- growth (CAKI-1 renal): -11.1% [100 µM] (active)
- growth (A498 renal): 76.6% [100 µM]
- growth (MOLT-4 leukemia): 71.8% [100 µM]
